GALK inhibitor: galactokinase (human) inhibition; Potency, µM (highest dose often 57.5 µM), inactives show at the highest dose activity change, negative = inhibition, hits mostly inhibitors; 270,000 compounds, 0.007% hits; AID 1868; P51570; Purified GALK, Kinase-Glo residual ATP luminescence; also: potency is read from the fitted curve at half-maximal effect
Target sequence (P51570 whole entry, looked up): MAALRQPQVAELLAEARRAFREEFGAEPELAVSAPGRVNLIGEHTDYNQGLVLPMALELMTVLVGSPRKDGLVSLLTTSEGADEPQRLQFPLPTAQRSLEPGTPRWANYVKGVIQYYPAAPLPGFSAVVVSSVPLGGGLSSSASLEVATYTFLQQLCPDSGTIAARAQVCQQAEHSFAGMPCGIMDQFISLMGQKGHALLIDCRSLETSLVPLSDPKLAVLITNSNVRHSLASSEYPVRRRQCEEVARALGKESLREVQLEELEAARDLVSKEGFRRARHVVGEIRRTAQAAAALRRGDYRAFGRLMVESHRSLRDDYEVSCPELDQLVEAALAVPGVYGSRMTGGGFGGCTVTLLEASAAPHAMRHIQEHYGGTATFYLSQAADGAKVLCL
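Luminescence from leftover ATP (Ultra-Glo luciferase/luciferin) served as read-out after a 1 h room-temperature reaction of 5 nM GALK with 35 uM ATP and 100 uM galactose.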
TrxR1 substrate: substrates of rat thioredoxin reductase 1; Potency, µM (titrated, usually from 114 µM), for inactives: at the highest dose activity change, negative = substrate turnover; purified TrxR1 substrate turnover, NADPH consumption readout; 390,000 compounds, 0.01% hits; O89049; also: potency is read from the fitted curve at half-maximal effect; nearly all actives have a fitted effect of over 50% in size
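Rat TrxR1, dispensed at 90 nM, was prereduced with 400 uM NADPH (final) for 5 min at ~22 deg C, then incubated with compound 15 min before 400 uM selenite. A first-read NADPH fluorescence drop versus no-compound background flagged substrates.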
RORgamma inh: ROR gamma (mouse) transcription inhibition | P51450 | Drosophila S2 Gal4-RORgamma UAS-luciferase reporter, 20 h | Potency, µM (top dose mostly 53.6 µM), without a hit: at the highest dose activity change, negative = inhibition, most hits filed as inhibitors | 310,000 compounds, 5.4% hits | AID 2551; also: potency is read from the fitted curve at half-maximal effect; nearly all actives have a fitted effect of over 60% in size
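Luminescence from a UAS-regulated Photinus luciferase reporter in stably transfected Drosophila Schneider cells is measured; decreased signal marks ROR gamma inhibition. Fusion expression is induced by 700 uM copper sulfate for 20 hr.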
Gal4-VP16 FLuc: inhibits Gal4-VP16 luciferase reporter, ROR gamma counter-screen; AID 2546; Drosophila S2 Gal4-VP16 UAS-luciferase, luminescence, 20 h; Potency, µM (doses to about 53.6 µM), inactives show at the top dose activity, negative = inhibition, usual class: inhibitors; 310,000 compounds, 3.5% hits;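 also: Gal4-VP16 expression switched on by copper sulfate through the metallothionein promoter; potency is read from the fitted curve at half-maximal effect; nearly all actives have a fitted effect of over 50% in size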
FBPA coupling cs: inhibits coupling enzyme system, counter-screen for aldolase hits; coupling enzyme system counterscreen, AmpLite Red fluorescence; activity change, negative = inhibition, % at 58.2 µM, hits read low; 290,000 compounds, 0.67% hits; in the data active = activity change below about -30%
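Coupling enzymes only (glyceraldehyde-3-phosphate) + compound, at 57.5 uM final, 10 min RT; add substrate/coupling/AmpLite Red mix, 20 min RT; fluorescence ex 525/em 598 nm. Actives flag coupling-system interference.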
TrxR1 inh: blocks rat thioredoxin reductase 1. recombinant rTrxR1, NADPH fluorescence consumption, selenite substrate. Potency, µM (top dose mostly 114 µM), without a hit: at the top dose activity change, negative = inhibition, actives largely listed as inhibitors. 390,000 compounds, 1% hits; also: potency is read from the fitted curve at half-maximal effect; nearly all actives have a fitted effect of over 65% in size
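Rat TrxR1 (90 nM in the dispensed reagent) was pre-reduced with 400 uM NADPH for 5 min at room temperature, then incubated with compound for 15 min. After 400 uM selenite was added, NADPH fluorescence (Ex 340/Em 450 nm) was followed for 8 min.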
An asterisk follows results filed as active; ? = inconclusive; . = no result shown; [ ] = another dose, or the depositor's remark. In the library only some 5.9% were active in any assay of this set; here they are far more common. Unless noted, calls follow the shape of the dose curve; as a rule, active = well fitted curve in the direction sought with a large enough effect; inconclusive = small, poorly fitted or top-dose-only effect, or another doubt; inactive = no such curve, though single readings can be large; an effect the other way counts as inactive or inconclusive. % is scaled to controls: 0 for no effect and ±100 for the full control effect.

SMILES	GALK inhibitor	TrxR1 substrate	RORgamma inh	Gal4-VP16 FLuc	FBPA coupling cs	TrxR1 inh
CC1=CC(C)(C)n2c(O)c(C3=NC(=S)NC3=O)c3cc(OC(=O)c4cccc5ccccc45)cc1c32	-0.5%	-12.2%	8.2%	-9.9%	-1.1	-19.8%
O=C(O)c1cc2n(n1)C(C(F)(F)F)CC(C1CC1)N2 (stereo not given)	0.0%	-6.8%	4.8%	1.1%	-1.6	-10.2%
c1ccc2nc(NN=C3CCCCC3)ccc2c1	.	-3.0%[11.4 µM]	.	.	.	-19.8%[11.4 µM]
O=C(NN=Cc1c(O)ccc2ccccc12)c1ccc2c(c1)OCO2	.	-1.9%	.	.	.	14.4%
O=C(NC(=S)Nc1ccccc1Br)c1ccco1	-1.9%	0.6%	?	?	0.0	?
Cc1ccc(Cn2c(C3CCCN3c3nc(C)cs3)nc3cc(C(F)(F)F)ccc32)cc1 (stereo not given)	.	-2.0%	3.55µM*	?	-1.2	6.3%[57.1 µM]
COC(=O)c1nn2c(C(F)(F)F)cc(-c3ccc(Br)o3)nc2c1Br	6.9%	10.0%	2.6%	-16.1%	0.9	6.31µM*
Cc1cc(-c2ccc(C)c(S(=O)(=O)Nc3cccc(CN4CCCC4)c3)c2)on1	-4.4%	6.0%	-28.5%	-3.6%	.	27.8%
Cc1ccccc1C(=O)N/N=C/c1ccc([N+](=O)[O-])s1	-1.5%	-11.9%	1.78µM*	2µM*	2.9	?
O=C(O)c1ccc(Cl)c(S(=O)(=O)Nc2ccc3cn[nH]c3c2)c1	-0.1%	0.7%[57.1 µM]	?	-1.2%	-70.9*	16.1%[57.1 µM]
CCCCN(C(=O)C1CCC1)c1c(N)n(CC(C)C)c(=O)[nH]c1=O	.	-6.4%	.	.	.	-7.5%
COc1cc([N+](=O)[O-])ccc1-c1ccc(/C=N/NC(=O)c2ccccc2O)o1	4.2%	.	1µM*	3.98µM*	2.8	.
CCOc1ccc(-c2cn(-c3cccc(SC)c3)c(=O)[nH]2)cc1	0.1%	-9.6%	7.0%	-6.6%	1.2	-17.7%
O=S(=O)(c1ccccc1)N1N=C(c2ccc(O)cc2)CC1c1ccco1 (stereo not given)	1.0%	2.3%	-19.7%	20µM*	.	?
CCC(Sc1nc2cc3c(cc2c(=O)n1CCCC(=O)NCc1ccc(OC)cc1)OCO3)C(=O)NCCCOC (stereo not given)	.	9.6%[57.1 µM]	.	.	.	18.8%[57.1 µM]
O=C(COc1ccccc1)Nc1cccc(-c2cn3cccnc3n2)c1	2.8%	559.2%	16.0%	-6.2%	-1.6	?
Cc1nc(N2CCN(Cc3ccc(Cl)cc3)CC2)c2oc3ccccc3c2n1	3.8%	24.2%	-35.3%	-4.7%	-1.1	51.4%
CCOc1ccccc1NC(=O)CN(C)S(=O)(=O)c1ccc(C(=O)N2CCOCC2)s1	.	-5.0%[57.1 µM]	.	.	.	2.1%[57.1 µM]
CCOc1cc(S(=O)(=O)NCc2ccncc2)ccc1Cl	-1.2%	-11.3%	2µM*	1.12µM*	1.7	-18.6%
COCCC(=O)N1CCC(Oc2ccc(C(=O)NC3Cc4ccccc4C3)cc2)CC1	6.4%	5.7%	-1.0%	-3.8%	.	20.8%
COCC1CCN(C(=O)C2CCN(c3nc(-c4ccccc4)nc4c3CCC4)CC2)C1 (stereo not given)	1.4%	-5.4%	6.4%	-0.5%	-1.0	-8.6%
CCCOc1ncnc2c1[nH]c1ccc(OC)cc12	6.1%	6.6%	-11.6%	-10.2%	0.7	11.1%
O=C(NC(=S)Nc1ccc(Br)cn1)c1cccs1	-3.1%	5.5%	2.24µM*	8.91µM*	0.6	7.8%
COCCNC(=O)Cc1ccc(NC(=O)N2CCCCc3ccccc32)cc1	.	-1.8%[57.1 µM]	.	.	.	2.1%[57.1 µM]
CNc1ccc(Br)cc(C(=O)/C=C/c2cccc(Cl)c2Cl)c1=O	5.4%	5.0%	0.4%	-2.3%	-10.6	11.2µM*
SMILES	GALK inhibitor	TrxR1 substrate	RORgamma inh	Gal4-VP16 FLuc	FBPA coupling cs	TrxR1 inh
CCOC(=O)c1sc(NC(=O)C2CC2)cc1C	-0.2%	2.3%	?	37.7%	-1.0	7.3%
COc1ccc(Nc2c([N+](=O)[O-])ccc3c2=NC2(CCCCC2)N=3)cc1	0.4%	-14.1%	-35.9%	-15.6%	-33.9*	-22.3%
CC(C)c1ccccc1OCCNC(=S)NC(=O)c1cccnc1	-0.4%	-6.0%[57.1 µM]	3.55µM*	?	-13.5	25.7%[57.1 µM]
C/C=C1\COC(C(=O)NCc2ccccc2)(C(F)(F)F)C=C1C=C1CCCCC1 (stereo not given)	.	4.8%	?	?	0.8	1µM*
COc1ccccc1NC(=S)NC(=O)/C=C/c1ccco1	0.7%	-2.6%	12.6µM*	20µM*	-2.7	20µM*
Cn1cc(C(=O)C(F)(F)F)c2ccccc21	-0.5%	7.4%[57.1 µM]	21.5%	-6.6%	-0.4	18.6%[57.1 µM]
COc1ccc(S(=O)(=O)N[C@@H](C)C(=O)OCC(=O)Nc2cc3oc4ccccc4c3cc2OC)cc1	0.3%	3.6%	?	15.8µM*	-1.2	-0.5%
O=c1cc(-c2ccccc2)oc2cc(O)c(O)c(O)c12	.	1.3%	28.2µM*	?	-44.6*	9.0%
Cc1cc(/C=N/Nc2ccc([N+](=O)[O-])cn2)c(C)n1-c1ccc(C(=O)O)cc1	-8.3%	-10.0%[57.1 µM]	-29.8%	22.3%	-7.0	?
Clc1cnc(N/N=C/c2ccco2)c(Cl)c1	-2.9%	-15.9%	5.62µM*	12.6µM*	-10.3	-19.5%
Cc1c(C(=O)NC(=S)Nc2cccnc2)cccc1[N+](=O)[O-]	0.7%	1.2%	-0.6%	0.9%	.	17.1%
COCCn1c(N)c(S(=O)(=O)c2cccs2)c2nc3ccccc3nc21	-4.2%	595.0%	11.9%	-18.3%	-33.3*	28.9%
Cc1cccc(N2CCN(C(=O)Cn3cccc3C(=O)c3ccccc3)CC2)c1C	2.0%	-6.5%	2.9%	13.1%	0.9	-0.1%
FC(F)(F)c1cc(-c2ccccc2)nc(N2CCOCC2)n1	-3.2%	-8.2%	0.794µM*	-2.2%	0.6	-6.3%
CN(C)CCSc1nnc(-c2ccccc2)o1	1.2%	14.2%[57.1 µM]	-41.1%	-10.0%	0.2	34.5%[57.1 µM]
Cc1ccccc1OCc1nnc(SCc2nc3ccccc3c(=O)[nH]2)n1C	10.6%	2.4%[57.1 µM]	13.9%	-4.9%	3.8	7.3%[57.1 µM]
CCOc1cc(/C=C2\C(=O)N(c3ccc(C(N)=O)cc3)N=C2C)ccc1OC(=O)c1cccs1	-5.3%	5.1%[57.1 µM]	-2.9%	-22.2%	1.9	?
CC1Cc2cccc3ccc(=O)n(c23)C1 (stereo not given)	.	-5.0%[11.4 µM]	.	.	.	-0.1%[11.4 µM]
O=C(N/N=C/c1ccco1)c1ccccn1	1.8%	-17.3%	-24.4%	5.5%	-0.4	-6.7%
COc1ccc(C(=O)NC(=S)N2CCOCC2)cc1[N+](=O)[O-]	-4.0%	1.4%	2.24µM*	2.82µM*	.	-6.6%

High-throughput results deposited in PubChem BioAssay by National Center for Advancing Translational Sciences (NCATS).
